Experimental data published in PubChem BioAssay (EPA / NIEHS).
Several values for one entry are separate records, joined by “and”; a condition that tells them apart may be missing. Identical values can stand only once. A structure can be active in one record and inactive in another. Activity calls are given as the source filed them. How the source made its calls: active means hit-call score of the fitted dose curve at least 0.9, where 1 is the maximum; inactive means score below 0.9.

Assays:
[1] = ATG_GLI_CIS: Attagene CIS-FACTORIAL HepG2 Assay for human Zinc Finger Protein GLI1 (AID 2282945); details: HepG2, Attagene cis-factorial reporter mRNA, GLI element; actives raise or lower the signal
Method in brief: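 HepG2 cells transiently transfected with cis-promoter multiplexed reporter units report endogenous transcription factor activity. After 24 h chemical exposure, reporter mRNA was quantified by RT-PCR, 6-FAM labelling, HpaI digestion and capillary electrophoresis, with bidirectional fitting against DMSO.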

[2] = ATG_GRE_CIS: Attagene CIS-FACTORIAL HepG2 Assay for human Glucocorticoid Response Elements (GRE) (AID 2282947); details: HepG2 GRE cis-reporter, Attagene multiplex mRNA; actives raise or lower the signal
Method in brief: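 Following 24 h chemical exposure of transiently transfected HepG2 cells, total RNA was reverse-transcribed and reporter cDNA amplified, fluorescently labelled and sized by capillary electrophoresis. Signal gain or loss was fitted relative to DMSO vehicle.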

[3] = ATG_ISRE_CIS: Attagene CIS-FACTORIAL HepG2 Assay for human Interferon Regulatory Factor 1 (IRF1) binding to an Interferon-Stimulated Response Element (ISRE) (AID 2282948); details: HepG2 ISRE cis-reporter (Attagene), mRNA transcription readout; actives raise or lower the signal
Method in brief: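 Cell-based cis-reporter assay; HepG2; 24 h exposure; reporter mRNA by RT-PCR plus capillary electrophoresis fluorescence; activity in either direction scored relative to DMSO.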

[4] = ATG_M_32_CIS: Attagene CIS-FACTORIAL HepG2 Assay for M32 Transcription Factor (Internal Marker) (AID 2282949); details: HepG2 Attagene cis-factorial M32 reporter, mRNA; actives raise or lower the signal;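 further: background control marker of the multiplexed CIS panel rather than a real target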
Method in brief: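 HepG2 cells transiently transfected with multiplexed cis-regulated reporter units, dosed 24 h. Reporter mRNA quantified by RT-PCR, 6-FAM labelling, HpaI digestion and capillary electrophoresis; bidirectional fit vs DMSO.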

[5] = ATG_M_06_CIS: Attagene CIS-FACTORIAL HepG2 Assay for M06 Transcription Factor (Internal Marker) (AID 2282950); details: HepG2 Attagene CIS-FACTORIAL M06 internal marker reporter; actives raise or lower the signal
Method in brief: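 Cells (HepG2, transiently carrying cis-driven reporter units) receive chemical for 24 h before RNA isolation. Reporter cDNA is PCR-amplified, FAM-labelled by primer extension, HpaI-digested and sized on a capillary analyser.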

[6] = target: Hypoxia-inducible factor 1-alpha (Homo sapiens) (UniProt Q16665); test: ATG_HIF1a_CIS: Attagene CIS-FACTORIAL HepG2 Assay for human Hypoxia Inducible Factor 1 (HIF1A) (AID 2282951); details: HepG2 Attagene cis-factorial HIF1a reporter transcription; actives raise or lower the signal
Hypoxia-inducible factor 1-alpha (Homo sapiens), sequence (Q16665 whole entry, looked up): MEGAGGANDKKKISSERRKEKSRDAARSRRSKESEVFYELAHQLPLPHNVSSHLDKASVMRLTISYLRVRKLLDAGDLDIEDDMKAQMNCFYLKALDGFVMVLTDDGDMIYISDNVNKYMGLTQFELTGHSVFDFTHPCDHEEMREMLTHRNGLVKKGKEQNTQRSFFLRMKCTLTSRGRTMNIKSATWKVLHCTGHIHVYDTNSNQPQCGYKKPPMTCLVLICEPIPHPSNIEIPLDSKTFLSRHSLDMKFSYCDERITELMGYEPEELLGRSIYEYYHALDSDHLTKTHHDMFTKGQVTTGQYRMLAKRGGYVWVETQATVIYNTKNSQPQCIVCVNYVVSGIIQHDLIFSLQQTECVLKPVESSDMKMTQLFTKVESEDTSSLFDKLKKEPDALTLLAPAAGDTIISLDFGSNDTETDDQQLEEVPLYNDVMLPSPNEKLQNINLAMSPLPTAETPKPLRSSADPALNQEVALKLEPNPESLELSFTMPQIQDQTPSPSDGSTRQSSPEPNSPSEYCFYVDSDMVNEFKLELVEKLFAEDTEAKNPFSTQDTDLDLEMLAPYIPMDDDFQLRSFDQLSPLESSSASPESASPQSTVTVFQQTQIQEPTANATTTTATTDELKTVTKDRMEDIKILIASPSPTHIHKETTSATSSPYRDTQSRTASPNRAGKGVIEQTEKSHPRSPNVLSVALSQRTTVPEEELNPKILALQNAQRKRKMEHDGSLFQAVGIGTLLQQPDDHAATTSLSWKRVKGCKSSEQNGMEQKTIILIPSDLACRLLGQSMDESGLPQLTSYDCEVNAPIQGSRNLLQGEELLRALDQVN
Method in brief: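 Activity is fitted in both directions relative to DMSO. Reporter transcripts are read by RT-PCR, fluorescent primer extension and capillary electrophoresis after 24 h chemical treatment. The cells are HepG2 carrying transiently transfected cis-element-driven reporter units responding to endogenous factors.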

[7] = target: Hepatocyte nuclear factor 6 (Homo sapiens) (UniProt Q9UBC0); test: ATG_HNF6_CIS: Attagene CIS-FACTORIAL HepG2 Assay for human Hepatocyte Nuclear Factor 6 (HNF6) (AID 2282952); details: HepG2 Attagene cis-factorial HNF6 reporter transcription; actives raise or lower the signal
Hepatocyte nuclear factor 6 (Homo sapiens), sequence (Q9UBC0 whole entry, looked up, the tested form may be a part): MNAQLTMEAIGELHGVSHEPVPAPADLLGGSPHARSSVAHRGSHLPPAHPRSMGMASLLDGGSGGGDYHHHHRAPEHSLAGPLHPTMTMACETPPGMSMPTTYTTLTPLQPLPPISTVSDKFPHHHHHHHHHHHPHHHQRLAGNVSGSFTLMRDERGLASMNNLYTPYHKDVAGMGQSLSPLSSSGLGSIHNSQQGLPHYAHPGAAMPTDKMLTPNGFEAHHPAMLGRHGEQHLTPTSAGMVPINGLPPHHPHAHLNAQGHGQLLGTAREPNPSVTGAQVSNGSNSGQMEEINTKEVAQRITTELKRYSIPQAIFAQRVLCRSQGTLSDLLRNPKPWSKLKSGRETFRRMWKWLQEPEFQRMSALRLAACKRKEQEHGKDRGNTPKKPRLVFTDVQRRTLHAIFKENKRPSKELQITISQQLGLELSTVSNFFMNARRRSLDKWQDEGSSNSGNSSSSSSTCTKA
Method in brief: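 Reporter mRNA induction or loss in HepG2 after 24 h exposure; transient cis-MRTU transfection; fragments quantified by capillary electrophoresis; bidirectional analysis, DMSO as negative control.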

[8] = target: Heat shock factor protein 1 (Homo sapiens) (UniProt Q00613); test: ATG_HSE_CIS: Attagene CIS-FACTORIAL HepG2 Assay for human Heat Shock Transcription Factor 1 (HSE) (AID 2282953); details: HepG2 HSE cis-reporter, Attagene RNA transcription; actives raise or lower the signal
Heat shock factor protein 1 (Homo sapiens), sequence (Q00613 whole entry, looked up): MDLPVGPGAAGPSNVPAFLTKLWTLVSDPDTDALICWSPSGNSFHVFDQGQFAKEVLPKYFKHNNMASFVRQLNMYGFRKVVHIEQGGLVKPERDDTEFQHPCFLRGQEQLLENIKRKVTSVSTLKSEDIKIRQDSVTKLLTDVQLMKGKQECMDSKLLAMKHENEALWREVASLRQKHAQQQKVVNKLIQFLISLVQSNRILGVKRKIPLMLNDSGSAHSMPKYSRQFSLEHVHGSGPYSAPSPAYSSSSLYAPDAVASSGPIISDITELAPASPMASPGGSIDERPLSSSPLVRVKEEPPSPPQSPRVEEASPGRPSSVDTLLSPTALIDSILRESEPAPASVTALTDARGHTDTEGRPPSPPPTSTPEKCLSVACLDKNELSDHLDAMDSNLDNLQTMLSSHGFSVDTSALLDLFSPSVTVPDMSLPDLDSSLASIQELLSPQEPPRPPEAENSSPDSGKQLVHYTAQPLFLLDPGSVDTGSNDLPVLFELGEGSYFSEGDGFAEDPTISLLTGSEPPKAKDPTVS
Method in brief: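 Liver-derived HepG2 cells carry transiently introduced multiple reporter units governed by cis promoters. Reporter RNA measured 24 h post-dose through reverse transcription, PCR amplification, fluorescent labelling and capillary electrophoresis, normalised to DMSO.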

[9] = ATG_MRE_CIS: Attagene CIS-FACTORIAL HepG2 Assay for human Metal Responsive Element (MRE) (AID 2282954); details: HepG2 MRE cis-reporter transcription, Attagene multiplex; actives raise or lower the signal
Method in brief: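 Step one: transfect HepG2 with cis-regulated reporter units. Step two: dose 24 h. Step three: isolate RNA, RT-PCR, 6-FAM label, HpaI digest, capillary electrophoresis. Fit bidirectionally to DMSO.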

[10] = target: Paired box protein Pax-6 (Homo sapiens) (UniProt P26367); test: ATG_Pax6_CIS: Attagene CIS-FACTORIAL HepG2 Assay for human Paired Box 6 (PAX6) (AID 2282956); details: HepG2 CIS-FACTORIAL PAX6 reporter transcription, RNA readout; actives raise or lower the signal
Paired box protein Pax-6 (Homo sapiens), sequence (P26367 whole entry, looked up): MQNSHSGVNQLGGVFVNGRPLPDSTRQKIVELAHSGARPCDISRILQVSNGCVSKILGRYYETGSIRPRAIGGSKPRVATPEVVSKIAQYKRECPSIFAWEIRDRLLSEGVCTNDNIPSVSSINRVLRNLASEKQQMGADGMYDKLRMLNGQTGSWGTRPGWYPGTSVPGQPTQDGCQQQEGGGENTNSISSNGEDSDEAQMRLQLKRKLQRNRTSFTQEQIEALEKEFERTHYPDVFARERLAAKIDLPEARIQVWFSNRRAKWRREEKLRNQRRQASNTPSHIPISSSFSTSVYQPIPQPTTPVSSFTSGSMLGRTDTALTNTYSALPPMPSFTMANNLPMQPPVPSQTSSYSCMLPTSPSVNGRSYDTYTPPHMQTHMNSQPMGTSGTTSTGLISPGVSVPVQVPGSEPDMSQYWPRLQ
Method in brief: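 Multiplexed cis-reporter HepG2 system; 24 h treatment; reporter mRNA read by RT-PCR/CE fluorescence; bidirectional fit vs DMSO.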

[11] = ATG_PXRE_CIS: Attagene CIS-FACTORIAL HepG2 Assay for human Pregnane X Receptor Element (PXRE) (AID 2282957); details: HepG2 Attagene CIS-FACTORIAL PXRE reporter, mRNA; actives raise or lower the signal
Method in brief: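 Transiently transfected HepG2 cells were dosed and incubated for 24 h. RNA was then isolated, DNase-treated, reverse-transcribed and reporter sequences amplified. Labeled, HpaI-digested fragments were quantified by capillary electrophoresis against DMSO.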

[12] = ATG_PPRE_CIS: Attagene CIS-FACTORIAL HepG2 Assay for human Peroxisome Proliferator-activated Response Element (PPRE) (AID 2282958); details: HepG2 PPRE cis-element reporter, Attagene transcription factor profiling; actives raise or lower the signal
Method in brief: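 Endogenous PPRE-driven transcription is measured in HepG2 cells carrying transfected multi-reporter constructs. Reporter transcripts are quantified by RT-PCR, HpaI digestion and capillary electrophoresis 24 h after dosing. DMSO baseline, bidirectional fit.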

[13] = ATG_Sox_CIS: Attagene CIS-FACTORIAL HepG2 Assay for human SRY-box transcription factor (SOX) (AID 2282960); details: HepG2 Attagene cis-factorial SOX reporter, mRNA; actives raise or lower the signal
Method in brief: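 Reporter transcripts, measured by RT-PCR and capillary electrophoresis of labelled fragments, report endogenous SOX transcription factor activity. Transiently transfected human HepG2 cells receive chemical for 24 h; changes in either direction are fitted relative to DMSO.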

[14] = target: Transcription factor Sp1 (Homo sapiens) (UniProt P08047); test: ATG_Sp1_CIS: Attagene CIS-FACTORIAL HepG2 Assay for human Specificity Protein 1 (Sp1) (AID 2282961); details: HepG2 Sp1 cis-reporter transcription, actives raise or lower the signal
Transcription factor Sp1 (Homo sapiens), sequence (P08047 whole entry, looked up): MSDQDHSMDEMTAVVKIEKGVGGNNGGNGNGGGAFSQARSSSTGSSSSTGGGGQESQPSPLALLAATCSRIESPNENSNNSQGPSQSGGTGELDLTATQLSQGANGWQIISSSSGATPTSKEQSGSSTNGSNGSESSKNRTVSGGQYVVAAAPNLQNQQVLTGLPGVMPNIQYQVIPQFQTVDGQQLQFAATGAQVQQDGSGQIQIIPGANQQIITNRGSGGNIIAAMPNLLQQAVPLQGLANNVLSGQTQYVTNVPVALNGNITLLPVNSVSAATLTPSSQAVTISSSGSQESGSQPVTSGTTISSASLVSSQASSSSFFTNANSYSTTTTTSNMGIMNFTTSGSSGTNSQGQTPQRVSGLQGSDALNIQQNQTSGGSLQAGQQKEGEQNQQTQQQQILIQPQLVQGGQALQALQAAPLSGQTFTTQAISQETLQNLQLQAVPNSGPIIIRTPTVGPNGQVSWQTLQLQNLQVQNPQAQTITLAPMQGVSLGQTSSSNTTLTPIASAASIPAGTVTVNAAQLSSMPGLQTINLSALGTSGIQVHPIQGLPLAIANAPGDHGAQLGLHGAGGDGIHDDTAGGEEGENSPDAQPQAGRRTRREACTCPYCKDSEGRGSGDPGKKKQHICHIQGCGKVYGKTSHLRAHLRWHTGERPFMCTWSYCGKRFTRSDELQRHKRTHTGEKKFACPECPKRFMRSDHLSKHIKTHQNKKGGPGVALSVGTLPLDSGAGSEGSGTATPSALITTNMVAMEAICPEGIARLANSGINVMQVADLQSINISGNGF
Method in brief: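 Read-out is reporter transcript level, measured by RT-PCR and fluorescent capillary electrophoresis after 24 h chemical treatment. System: transiently transfected HepG2 cells reporting endogenous transcription factor activity; gain or loss fitted against DMSO baseline.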

[15] = ATG_SREBP_CIS: Attagene CIS-FACTORIAL HepG2 Assay for human Sterol Regulatory Element Binding (SREBP) (AID 2282962); details: HepG2 Attagene cis-factorial SREBP reporter, mRNA; actives raise or lower the signal
Method in brief: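 mRNA induction of transfected cis-promoter reporters in HepG2 cells, 24 h post-dose. Detection: RT-PCR with 6-FAM-labelled products, HpaI digest, capillary electrophoresis. DMSO served as negative control and baseline.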

[16] = target: Signal transducer and activator of transcription 3 (Homo sapiens) (UniProt P40763); test: ATG_STAT3_CIS: Attagene CIS-FACTORIAL HepG2 Assay for human Signal Transducer and Activator of Transcription 3 (STAT3) (AID 2282963); details: HepG2, Attagene cis-factorial STAT3 reporter transcription; actives raise or lower the signal
Signal transducer and activator of transcription 3 (Homo sapiens), sequence (P40763 whole entry, looked up): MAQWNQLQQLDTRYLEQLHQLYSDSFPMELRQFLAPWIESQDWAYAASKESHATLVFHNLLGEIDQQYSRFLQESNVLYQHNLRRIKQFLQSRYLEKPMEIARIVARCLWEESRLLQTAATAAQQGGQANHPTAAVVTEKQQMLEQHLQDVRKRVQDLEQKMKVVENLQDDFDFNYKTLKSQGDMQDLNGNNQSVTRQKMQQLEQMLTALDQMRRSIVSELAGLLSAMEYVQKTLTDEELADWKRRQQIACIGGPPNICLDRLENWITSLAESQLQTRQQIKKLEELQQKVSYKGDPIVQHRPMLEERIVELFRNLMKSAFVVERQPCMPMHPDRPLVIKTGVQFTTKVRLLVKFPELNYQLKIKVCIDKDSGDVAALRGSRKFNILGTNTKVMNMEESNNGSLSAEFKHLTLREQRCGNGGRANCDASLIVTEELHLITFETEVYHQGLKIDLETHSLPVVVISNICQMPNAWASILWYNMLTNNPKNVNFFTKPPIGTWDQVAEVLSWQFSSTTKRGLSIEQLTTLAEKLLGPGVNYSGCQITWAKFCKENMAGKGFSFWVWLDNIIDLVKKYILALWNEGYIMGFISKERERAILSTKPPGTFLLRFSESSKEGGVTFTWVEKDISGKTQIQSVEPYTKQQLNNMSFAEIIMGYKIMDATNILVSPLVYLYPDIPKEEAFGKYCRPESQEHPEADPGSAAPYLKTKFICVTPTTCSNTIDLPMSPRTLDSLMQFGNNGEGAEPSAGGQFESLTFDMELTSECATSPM
Method in brief: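 Transcript-level reporter assay. HepG2 transient MRTU transfection, 24 h exposure, fluorescence detection after RT-PCR and CE; DMSO baseline.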

[17] = ATG_TA_CIS: Attagene CIS-FACTORIAL HepG2 Assay for human TA Basal Promoter (AID 2282964); details: HepG2 Attagene CIS-factorial TA basal promoter reporter; actives raise or lower the signal
Method in brief: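 Background internal-marker endpoint from a 52-component HepG2 cis-reporter panel. Cells treated 24 h; reporter transcripts quantified via RT-PCR and CE fluorescence against DMSO baseline.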

[18] = target: Bile acid receptor (Homo sapiens) (UniProt Q96RI1); test: ATG_IR1_CIS: Attagene CIS-FACTORIAL HepG2 Assay for human Nuclear Receptor Subfamily 1 Group H Member 4 (NR1H4), IR1 submotif (AID 2282946); details: IR1 reporter transcription, actives raise or lower the signal
Bile acid receptor (Homo sapiens), sequence (Q96RI1 whole entry, looked up): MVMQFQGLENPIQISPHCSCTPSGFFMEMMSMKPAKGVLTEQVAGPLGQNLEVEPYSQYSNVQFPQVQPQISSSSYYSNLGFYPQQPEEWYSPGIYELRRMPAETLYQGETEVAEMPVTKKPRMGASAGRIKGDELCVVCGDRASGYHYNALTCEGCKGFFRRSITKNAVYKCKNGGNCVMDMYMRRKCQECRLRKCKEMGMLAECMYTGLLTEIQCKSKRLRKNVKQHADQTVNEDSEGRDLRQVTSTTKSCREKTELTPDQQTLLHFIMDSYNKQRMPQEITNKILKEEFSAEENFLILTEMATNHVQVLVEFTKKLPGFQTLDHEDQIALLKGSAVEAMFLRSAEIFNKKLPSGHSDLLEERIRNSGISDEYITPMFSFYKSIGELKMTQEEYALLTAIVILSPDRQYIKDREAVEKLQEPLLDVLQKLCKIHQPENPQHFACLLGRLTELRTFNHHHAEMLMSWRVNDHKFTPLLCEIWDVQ
Method in brief: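 Transient MRTU transfection, HepG2; 24 h dosing; RNA → RT-PCR → 6-FAM primer extension → HpaI digest → capillary electrophoresis fluorescence. Gain/loss of signal fitted relative to DMSO.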

[19] = ATG_RORE_CIS: Attagene CIS-FACTORIAL HepG2 Assay for human RAR-related Orphan Receptor Element (RORE) (AID 2282959); details: HepG2 Attagene cis-factorial RORE reporter, mRNA; actives raise or lower the signal
Method in brief: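 RORE reporter transcripts reflecting endogenous factor activity were read after 24 h compound exposure of transfected HepG2 cells, using reverse transcription, PCR, fluorescent labelling and capillary electrophoresis sizing. Gain or loss fitted against DMSO.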

Measured: AC50

Oc1ccc(Cl)cc1Cc1ccccc1
inactive: [1] | [2] | [3] | [4] | [5] | [6] | [7] | [8] | [9] | [10] | [11] | [12] | [13] | [14] | [15] | [16] | [17]
active: [1] 16.4 µM | [8] 17.3 µM | [9] 16 µM | [10] 8.56 µM | [12] 9.13 µM [middle of 6 runs] | [13] 8.2 µM | [14] 13.4 µM | [15] 7.03 µM and 6.32 µM | [17] 17.5 µM

CCc1ccc(C(=O)NN(C(=O)c2cc(C)cc(C)c2)C(C)(C)C)cc1
active: [9] 18.2 µM | [11] 1.28 µM
inactive: [1] | [18] | [2] | [3] | [4] | [5] | [6] | [7] | [8] | [10] | [12] | [13] | [14] | [16] | [17]

O=C(Nc1ccccc1)Nc1cnns1
inactive: [2] | [3] | [4] | [6] | [7] | [12] | [16] | [17]
active: [1] 50 µM | [18] 50 µM | [8] 93.4 µM | [9] 50 µM | [10] 85 µM | [11] 66.5 µM | [13] 50 µM | [14] 21.1 µM

CNC(=O)/C=C(\C)OP(=O)(OC)OC
inactive: [1] | [18] | [2] | [3] | [4] | [6] | [8] | [9] | [10] | [11] | [12] | [13] | [14] | [16] | [17]

CN1CSC(=S)N(C)C1
active: [9] 50 µM | [12] 10.3 µM | [14] 50 µM
inactive: [1] | [18] | [2] | [3] | [4] | [6] | [8] | [10] | [11] | [13] | [16] | [17]

Cc1cc(C)nc(NC(=O)NS(=O)(=O)c2ccccc2C(=O)OC2COC2)n1
active: [8] 76.2 µM | [9] 80.5 µM
inactive: [1] | [18] | [2] | [3] | [4] | [5] | [6] | [10] | [11] | [12] | [19] | [13] | [14] | [16] | [17]
